Shown are actives, neighbours in structure and some others; about 6.1% of the full set was active somewhere.
HepG2 tox: kills HepG2 cells in TGF-b inhibitor counter-screen. HepG2 CAGA-GFP viability, ATP luminescence, 18 h. 410,000 tested, 0.76% active. Potency, µM (doses to about 46.1 µM), actives largely listed as cytotoxic. AID 588856
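HepG2 CAGA-GFP cells (1000/well, DMEM with 1% FBS) received compound, then TGF-beta at 500 pg/mL final, and were incubated 18 hours at 37 degrees C. Viability was read by CellTiter-Glo luminescence. Media-only wells were set as complete cell-killing and DMSO as no toxicity.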
TGFb inhibitor: TGF-b pathway inhibition; HepG2 CAGA-GFP TGF-b/SMAD3 reporter, GFP fluorescence, 18 h; TGF-beta stimulated, 500 pg/mL final; Potency, µM (series often up to 46.1 µM), most hits filed as inhibitors; 410,000 tested, 1.2% active; further: nearly all actives have a fitted effect of over 65% in size
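Smad-responsive CAGA-GFP expression was quantified in HEPG2 cells exposed to compounds and 500 pg/mL final TGF-beta for 18 h at 37 degrees C; unstimulated wells defined full inhibition.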
S2 tox: viability counter-screen for ATXN expression inhibitors; 400,000 tested, 0.49% active; AID 651635; S2 cells (HEK-293 line with an ATXN2-luciferase reporter) viability, CellTiter-Fluor protease fluorescence, 24 h; Potency, µM (top dose mostly 56.7 µM), hits mostly cytotoxic; further: nearly all actives have a fitted effect of over 40% in size
RORgamma inh: blocks mouse ROR gamma transcriptional activity | Drosophila S2 Gal4-RORgamma UAS-luciferase reporter, 20 h | Potency, µM (highest dose often 53.6 µM), actives largely listed as inhibitors | 310,000 tested, 5.4% active | AID 2551; further: nearly all actives have a fitted effect of over 60% in size
Target sequence (P51450 whole entry, looked up, the tested form may be a part): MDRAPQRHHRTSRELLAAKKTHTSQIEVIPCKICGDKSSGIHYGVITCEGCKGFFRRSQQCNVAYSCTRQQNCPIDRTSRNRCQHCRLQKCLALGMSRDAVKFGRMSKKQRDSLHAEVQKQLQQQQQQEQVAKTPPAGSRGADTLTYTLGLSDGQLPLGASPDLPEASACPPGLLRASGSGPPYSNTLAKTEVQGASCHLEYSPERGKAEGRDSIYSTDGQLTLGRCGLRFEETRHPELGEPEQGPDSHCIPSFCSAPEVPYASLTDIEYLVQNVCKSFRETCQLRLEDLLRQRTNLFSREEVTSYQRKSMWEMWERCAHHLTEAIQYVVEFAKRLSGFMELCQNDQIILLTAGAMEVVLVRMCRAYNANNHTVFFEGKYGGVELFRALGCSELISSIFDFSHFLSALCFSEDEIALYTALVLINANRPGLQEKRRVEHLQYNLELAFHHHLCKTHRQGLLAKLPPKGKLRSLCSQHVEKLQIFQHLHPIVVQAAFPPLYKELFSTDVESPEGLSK
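Compounds are pin-transferred onto Drosophila Schneider cells expressing a copper-inducible Gal4–ROR gamma transactivation domain fusion. After 1 hr, copper sulfate is added to 700 uM final; luciferase is read 20 hr later.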
VP16 counter: inhibits Gal4-VP16 luciferase reporter, ROR gamma counter-screen; Drosophila S2 Gal4-VP16 UAS-luciferase, luminescence, 20 h; Potency, µM (doses to about 53.6 µM), most hits filed as inhibitors; 310,000 tested, 3.5% active;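 further: Gal4-VP16 expression switched on by copper sulfate through the metallothionein promoter; nearly all actives have a fitted effect of over 50% in size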
ATXN2 expr inh: reduces ATXN2 reporter expression in HEK-293 cells; HEK-293 ATXN2-luciferase reporter, luminescence, 24 h; Potency, µM (highest dose often 57 µM), hits mostly inhibitors; 360,000 tested, 0.72% active; AID 1745845; further: nearly all actives have a fitted effect of over 55% in size
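qHTS (up to 57 uM final) was run with 24 h compound exposure of reporter cells at 37 °C. Each well was multiplexed: SteadyGlo luminescence measured ATXN2-luciferase expression after a fluorogenic Gly-Phe-AFC viability readout (25 uM final).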
Numbers stand for hits; - = inactive; ? = inconclusive; . = no result shown; ! = repeats disagree; [ ] = remark or other dose. The call rests on the fitted dose curve; in most records, active means well fitted curve in the direction sought with a large enough effect; inconclusive means small, poorly fitted or top-dose-only effect, or another doubt; inactive means no such curve, though single readings can be large; an effect the other way counts as inactive or inconclusive.

SMILES | HepG2 tox | TGFb inhibitor | S2 tox | RORgamma inh | VP16 counter | ATXN2 expr inh
Cc1nn(Cc2ccccc2)c2c1C(c1ccco1)C(C#N)=C(N)O2 (centres undefined) | - | - | - | 7.1µM | - | -
N#CC(O)c1ccccc1 (centres undefined) | . | . | . | - | - | .
O=c1[nH]c2ccccc2n1C1CCN(C(c2cc3ccccc3o2)c2nnnn2-c2ccc3c(c2)OCCO3)CC1 (centres undefined) | - | - | ? | . | . | 13µM
O=C(CSc1nnc(NC(=O)c2ccccc2[N+](=O)[O-])s1)NCc1ccco1 | - | - | - | ? | - | -
CC(C)CNC(=O)c1c(N)n(Cc2ccc3c(c2)OCO3)c2nc3ccccc3nc12 | - | 16µM | - | ? | 7.1µM | ?
CC(C)CC(=O)N(Cc1ccccc1)S(=O)(=O)c1ccc2c(c1)oc(=O)n2C | - | ? | - | . | . | -
COC(=O)/C(C)=C\CC12OC(C)(C)C3CC(C=C4C(=O)c5c(OC)c6c(c(CC=C(C)C)c5OC431)OC(C)(CCC=C(C)C)C=C6)C2=O (centres undefined) | . | . | . | ? | - | .
CC1=CC(c2ccccc2)NC(=S)N1 (centres undefined) | - | - | - | 11µM | ? | -
Clc1cccc(/C=N\Nc2nccs2)c1 | - | - | - | 11µM | ? | -
C=C1C(=O)O[C@@H]2C[C@@H](C)[C@@H]3C4OC4C(=O)[C@@]3(C)[C@@H](O)[C@H]12 (some centres undefined) | - | 2.8µM | 3.5µM | 2.8µM | 4µM | 3.2µM
COc1ccc(NP(=O)(Oc2ccc(Cl)cc2)Oc2ccc(Cl)cc2)cc1OC | - | 20µM | - | ? | - | -
CC[C@@H]1CN2CCc3cc(OC)c(OC)cc3[C@@H]2C[C@@H]1C[C@H]1NCCc2cc(OC)c(OC)cc21 | . | . | . | 1.1µM | - | .
COc1ccc(NP(=O)(Oc2cccc(C)c2)Oc2cccc(C)c2)cc1OC | - | 16µM | - | - | - | .
CC1OC(O[C@H]2C[C@@H](O)[C@]3(CO)[C@@H]4C(CC[C@]3(O)C2)[C@@]2(O)CC[C@H](C3=CC(=O)OC3)[C@@]2(C)C[C@H]4O)C(O)C(O)C1O (some centres undefined) | . | . | . | -[10 µM] | - | .
Cc1ncc(CN2CC=C(c3ccccc3)CC2)c(N)n1 | . | . | . | ? | - | .
COc1cc2c(cc1OC)C(C)NCC2 (centres undefined) | - | - | - | - | - | -
COc1cccc(C(c2nnnn2C2CCCCC2)N2CCC3(CC2)C(=O)NCN3c2ccccc2)c1OC (centres undefined) | - | 22µM | ? | . | . | ?
CN1C(=O)/C(=C/c2ccc(Cl)s2)C(=O)NC1=S | - | - | 16µM | 11µM | 13µM | ?
CC1OC(O[C@H]2C[C@@H](O)[C@]3(CO)[C@H]4[C@H](O)C[C@]5(C)[C@@H](C6=CC(=O)OC6)CC[C@]5(O)[C@@H]4CC[C@]3(O)C2)C(O)C(O)C1O (some centres undefined) | - | 0.56µM | . | . | . | .
CC1(C)CSC(=NCc2ccccc2)N1 | - | 8.9µM | - | - | - | .
CN1C(=O)c2ccccc2Sc2ccc(NC(=O)N3CCN(c4ccccc4)CC3)cc21 | - | ? | . | . | . | .
Cc1nn(-c2ccccc2)c2c1C(c1ccc(F)cc1F)C(C#N)=C(N)O2 (centres undefined) | - | - | - | ? | - | -
C=C(Cl)CCl | . | . | . | - | - | .
CCCCC(=O)Nc1c(C(=O)N2CCN(c3ccccc3F)CC2)oc2ccccc12 | - | ? | . | . | . | .
Cc1ccc(C(=O)N[C@@H](C)CN2C3=NC[C@@H](Cc4ccccc4)N3C[C@H]2Cc2ccc(O)cc2)cc1Br | - | ? | 25µM | - | - | ?
SMILES | HepG2 tox | TGFb inhibitor | S2 tox | RORgamma inh | VP16 counter | ATXN2 expr inh
CN[C@@H](C)Cc1ccccc1 | . | . | - | . | . | .
COc1ccc(Cn2c(N)c(C(=O)NCc3ccco3)c3nc4ccccc4nc32)cc1OC | - | 16µM | - | - | - | ?
O=C1C=CC2C3C(=O)N(c4ccccc4)C(=O)C3C1N2Cc1ccccc1 (centres undefined) | 13µM | 2.8µM | 6µM | . | . | ?
CN1CC[C@@]2(C)c3cc(O)ccc3N(C)[C@@H]12 | 18µM! | ? | 14µM | - | - | -
CC1(O)C[C@]2(C)N(O)C3CCCC[C@@H]3N2O1 (some centres undefined) | - | - | - | - | - | -
O=C(c1ccc2c(c1)N(Cc1ccc(F)cc1Cl)C(=O)c1ccccc1S2)N1CCC2(CC1)OCCO2 | - | 11µM | . | . | . | .
CC[C@@H]1CN2CCc3cc(OC)c(OC)cc3[C@H]2C[C@@H]1C[C@H]1NCCc2cc(OC)c(OC)cc21 | . | . | . | 0.56µM | ? | .
CC(C)CNC(=O)c1c(N)n(Cc2ccco2)c2nc3ccccc3nc12 | - | 22µM | . | - | ? | ?

Screening data as filed in PubChem BioAssay.
